# “And” between values parts separate entries of the source, which are not always exact repeats. Equal entries are not always repeated. The panel holds about 83,000 compounds, 20% with a hit somewhere; the sample as a whole holds those more often.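 The endpoint reported here, percent growth, reads 100 for growth as untreated, 0 for no net growth and -100 for all cells dead.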 The source made the active and inactive calls. Rule for the calls: active = growth percent below 10; inactive = the rest.
# Tested on: MDA-MB-468 breast
# Test: NCI-60 one-dose screen, 48 h (100 = growth as untreated, 0 = no growth, -100 = all killed)
# Settings: 10 µM unless noted
row,Compound,growth
1,O=C(NNC(=O)N1c2ccccc2C=Cc2ccccc21)c1ccc2ccccc2c1,87.7% (inactive)
2,Cc1ccc(O)c(N)c1,98.9% (inactive)
3,O=C1c2c(c(=O)[nH]c3ccccc23)CCN1Cc1ccccc1,101% (inactive)
4,C/C(=N\O)c1ccc(NC(=O)CSc2nnc(-c3ccccc3)n2-c2ccccc2)cc1,75.4% (inactive)
5,Nc1ccc2ccc(N)cc2c1,75.8% (inactive)
6,N=C(N)c1ccc(-c2ccc(-c3cccs3)s2)cc1F,-77.4% (active)
7,CCCC1C(C(=O)OCC)=C(N)Oc2cc(O)ccc21 (stereo not given),110% (inactive)
8,COc1ccc(C(=O)C2C(C#N)C(C#N)C3c4ccccc4C=CN23)cc1 (stereo not given),64.8% (inactive)
9,COc1cc(C(=O)c2cc(C(C)=O)c3cccc(C)n23)cc(OC)c1OC,15.4% (inactive)
10,CCOc1nc(-c2ccccc2)cc2c(O)c(C(=O)N/N=C/c3ccccc3)[nH]c(=O)c12,105% (inactive)
11,CS(=O)(=O)c1nccc(-c2c(-c3cccc(OCc4ccccc4)c3)nc3sccn23)n1,-65.1% (active)
12,Nc1ccn(C2CC(O)C(CO)O2)c(=O)n1 (stereo not given),103% (inactive)
13,Cc1cc2nc(C(Cl)Cl)nc(-c3ccc(S(=O)(=O)N(C)C)cc3)n2n1,-20.2% (active)
14,CCOC(=O)CSc1ncnc2c1c(-c1ccccc1)c(-c1ccccc1)n2-c1ccc(C)cc1,51.9% (inactive)
15,CCOC(=O)c1nnn(Cc2cc(=O)oc3c2ccc2ccccc23)c1C,103% (inactive)
16,O=c1[nH]c(NCc2nnnn2-c2ccc(Br)cc2)nc2sc3c(c12)CCCC3,96.9% (inactive)
17,CCCCOc1ncnc2nc[nH]c12,98.5% (inactive)
18,CSc1ccc(/C(=N/N=C(N)N)c2ccc(F)cc2)cc1,-34.6% (active)
19,COc1cc(C2NC(=O)C(C#N)=C(Nc3cccc(C)c3)S2)ccc1O (stereo not given),96.6% (inactive)
20,COc1cc(C(=O)/C=C/c2c(C)n([O-])c3ccc(C)cc3[n+]2=O)cc(OC)c1OC,30.3% (inactive)

row,Compound,growth
1,CN(C)C[C@@H]1CCn2cc(c3ccccc32)C2=C(C(=O)NC2=O)c2cn(c3ccccc23)CCO1,23.3% (inactive)
2,O=C(C[n+]1cccc2ccccc21)c1ccc(O)c(O)c1,16.1% (inactive)
3,CC1=C(C(=O)Nc2ccccc2)C(c2ccc3c(c2)OCCO3)NC(=O)N1 (stereo not given),106% (inactive)
4,COc1cc(-c2ncn(/C=C\C(=O)OC(C)C)n2)cc(C(F)(F)F)c1,-40.6% (active)
5,Cn1cc(-c2nc(-c3c[nH]c4ccncc34)cs2)c2cc(F)ccc21,-72.8% (active)
6,CC(C)=CC/C=C(/C)[C@H]1CC[C@]2(C)[C@@H]1CC[C@@H]1[C@@]3(C)CCC(=O)NC(C)(C)[C@@H]3CC[C@]12C,-17.7% [100 µM] (active)
7,CCC(=O)Nc1nnc(Cc2ccc(OC)c(OC)c2)s1,-2.42% (active)
8,Cc1ccc(NCSc2ccc(Cl)cc2)cc1,-0.979% (active) and 43.6% (inactive)
9,O=C(NCCNc1nccc(-c2c(-c3cccc(O)c3)nc3sccn23)n1)c1cccc(C(F)(F)F)c1,70.5% (inactive)
10,CCCCNC(=O)C(=O)NCCCC,102% (inactive)
11,OC(c1ccccc1)c1nnc(SCc2ccccc2)n1Cc1ccccc1 (stereo not given),88.5% (inactive)
12,CN(C)c1ccc(/C=N\Nc2cc(=O)[nH]c3ccc(Cl)cc23)cc1,107% (inactive)
13,COc1cc(NC(C)CCCN)c2ncccc2c1Sc1ccc(Cl)cc1 (stereo not given),-2.79% (active)
14,CCN(CC)c1ccc2[nH]c3c(C(N)=O)cc(=O)c(=O)c=3oc2c1,-38.4% (active)
15,CCN(CC)CCN1CC(=O)Nc2cc(Cl)ccc21,98.7% (inactive)
16,NNC(=O)c1nc2ccccc2[nH]1,126% (inactive)
17,Fc1ccc2nc(-c3cnn4cccnc34)sc2c1,-2.57% (active)
18,O=CC(OC(=O)c1ccccc1)C(OC(=O)c1ccccc1)C(COC(c1ccccc1)(c1ccccc1)c1ccccc1)OC(=O)c1ccccc1 (stereo not given),74.6% (inactive)
19,CCN(CC)CCC(=O)Nc1ccc(Cn2nnc3c2C(=O)c2nnn(Cc4ccc(NC(=O)CCN(CC)CC)cc4)c2C3=O)cc1,-66.4% (active)
20,O=C(Nc1ccc2c(c1)C(=O)c1ccccc1-2)c1ccccc1,85.6% (inactive)

# Source: PubChem BioAssay (NCI)
